We go through 30 compounds from PubChem BioAssay AID588675 (Johns Hopkins Ion Channel Center, 2011).

About 1,900 (0.61%) of roughly 310,000 compounds were called active.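 Rule for the calls: active = plate-corrected calcium response at least 3 library SD above typical, normal starting fluorescence, not activating the receptor alone; inactive = the rest.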 This excerpt belongs to a sample that is enriched for actives.

This experiment deals with Mas-related G-protein coupled receptor member X1 (Homo sapiens) (UniProt Q96LB2). Nature of the experiment: positive allosteric modulators of MrgX1, primary screen, HEK293 cells, Fluo-4 calcium flux (AID 588675).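 For B-score: peak minus trough fluorescence over baseline measured at the second addition.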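 Note: compound read alongside a low EC10 to EC30 dose of BAM8-22 agonist.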 Conditions: MrgX1-HEK293, Fluo-4 calcium flux, FDSS, at 10 µM; active compounds read high. For orientation: A change in cytosolic calcium serves as a functional read-out for many receptors and channels.
Mas-related G-protein coupled receptor member X1 (Homo sapiens), sequence (Q96LB2 whole entry, looked up): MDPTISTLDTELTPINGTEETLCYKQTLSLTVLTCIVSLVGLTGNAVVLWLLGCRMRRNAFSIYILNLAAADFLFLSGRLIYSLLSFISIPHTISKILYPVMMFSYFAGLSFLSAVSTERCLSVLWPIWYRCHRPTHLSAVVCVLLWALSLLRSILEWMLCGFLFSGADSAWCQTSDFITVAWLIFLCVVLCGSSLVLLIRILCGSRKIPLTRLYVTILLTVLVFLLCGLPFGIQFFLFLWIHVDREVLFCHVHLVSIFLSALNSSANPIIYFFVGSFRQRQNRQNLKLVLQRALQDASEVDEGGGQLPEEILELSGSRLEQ
On to `COc1ccc(-c2nc3cc([N+](=O)[O-])ccc3o2)cc1OC`, for which the B-score was 11 (active).
Consider `O=C(c1ccccc1)C(Cn1cncn1)C(Sc1ccccc1)c1ccccc1` (stereo not given), for which the B-score entry was “inactive”.
Regarding `Clc1ncn(CCOc2ccccc2)c1Cl`, the B-score entry is “inactive”.
The result for `CN1/C(=C\C(=O)c2oc3ccccc3c2N)C(C)(C)c2ccccc21` reads “inactive”.
The result for `Cc1ccnc(NC(=O)C(C)N2C(=O)c3ccccc3C2=O)c1` (stereo not given) reads 7.9 (active).
The result for `COc1ccc(CN(C)C(=O)Cc2ccsc2)c(OC)c1OC` reads “inactive”; that for `Cc1ccc2c(c1)c1ncn(Cc3ccc(F)cc3)c(=O)c1n2C`, “inactive”; that for `Cc1ccc2c(c1)c1ncnc(N3CCc4ccccc4C3)c1n2C`, 8.06 (active).
For the compound `COC(=O)c1c(NC(=O)COC(=O)[C@@H](NS(=O)(=O)c2ccccc2)C(C)C)sc2c1CCC2`, the B-score result is “inactive”.
Take `COc1cc(C)c(C)cc1S(=O)(=O)N1CCCc2ccccc21`: the B-score was 7.48 (active).
On to `O=C(ON=C1CCN(S(=O)(=O)c2ccccc2)CC1)c1ccc(Cl)cc1`, for which the B-score result is “inactive”.
Regarding `Cc1ccc(N2CC(C(=O)Nc3cc(Cl)ccc3-n3cncn3)CC2=O)cc1` (stereo not given), the B-score result is “inactive”.
The result for `CCCCCCCCCCCC(=O)O` reads “inactive”; that for `Cc1c(C(=O)N2CCN(c3ccc(F)cc3)CC2)oc2c1C(=O)CCC2`, 7.4 (active).
For `Cc1ccc(S(=O)(=O)N2CCC(C(=O)NCCC3=CCCCC3)CC2)cc1C`, the B-score result was “inactive”.
The result for `CCC(C)Sc1nc(C)nc2c1c(=O)n(C)c(=O)n2C` (stereo not given) reads 17.1 (active); that for `CN1C(=O)CC(c2ccccc2)C1=O` (stereo not given), “inactive”; that for `CCN1CCCC1CNC(=O)c1cc2cc(OC)c(OC)cc2[nH]1` (stereo not given), “inactive”.
On to `O=C(Nc1ncc([N+](=O)[O-])s1)C1COc2ccccc2O1` (stereo not given), for which the B-score result is “inactive”.
The result for `COC(=O)Cc1cc(=O)n(-c2nc3ccccc3s2)[nH]1` reads 7.64 (active).
The result for `COc1ccc(C2CC(=O)n3c(nc4ccccc43)S2)cc1OC` (stereo not given) reads “inactive”.
The result for `CCOc1ccc2nc(N(CCCN(C)C)C(=O)c3ccc(C(=O)c4ccccc4)cc3)sc2c1` reads “inactive”; that for `CC(=O)N/N=C/c1cc2c(cc1[N+](=O)[O-])OCO2`, “inactive”.
For the compound `Cc1nn(-c2ccc([N+](=O)[O-])cc2)c(N)c1-c1ccccc1`, the B-score result is “inactive”.
Turning to `COc1ccc(C2c3[nH]c4ccccc4c3CCN2CCCn2cccn2)cc1C` (stereo not given), the B-score result was “inactive”.
For `CC(C)CC(=O)NC(=S)NCc1ccccc1`, the B-score entry was “inactive”.
Take `O=C(c1cccc(-n2cccc2)c1)N1CCN(S(=O)(=O)c2ccc(F)cc2)CC1`: the B-score entry is “inactive”.
Consider `CCOc1ccc2[nH]c(=O)c(CN(CCCO)S(=O)(=O)c3ccc(F)cc3)cc2c1`, for which the B-score result is “inactive”.
The result for `CC1=C(C(N)=O)C(c2ccc(Br)cc2)n2ncnc2N1` (stereo not given) reads “inactive”.
Take `COCC(=O)Nc1c(I)c(C(=O)NCC(O)CO)c(I)c(C(=O)N(C)CC(O)CO)c1I` (stereo not given): the B-score entry is “inactive”.
